# From PubChem
# An excerpt weighted towards active compounds, which were near 2% of everything screened.
# aSyn rescue = inhibitors of alpha-synuclein toxicity in yeast. Yeast expressing alpha-synuclein, growth rescue, BacTiter-Glo, 24 h. Potency, µM (highest dose often 46.1 µM), for the others: at the highest dose growth rescue (activation), usual class: activators. 370,000 compounds, 0.14% hits. AID 652106; also: potency is read from the fitted curve at half-maximal effect; % of control where 0% means no effect; nearly all actives have a fitted effect of over 65% in size
#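 Screening used galactose-induced yeast with toxic alpha-synuclein levels, exposed to compound for 24 hr at 30 deg C. Cell growth, read with BacTiter-Glo luminescence, gave the measured signal.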
# LDHA inh = blocks human lactate dehydrogenase A; P00338; purified LDHA, NADH/diaphorase-resazurin fluorescence; active compounds read low; activity change, % (values are at about 110 or 230 µM); 480,000 compounds, 0.15% hits; AID 1347041; in the data active = activity change below about -30%; inconclusive = mostly about -25% to -30%;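 also: plate controls were DMSO wells for no effect and wells without enzyme for full effect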
#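 Remaining NADH was detected by diaphorase (0.133 mg/mL) converting 37 µM resazurin to fluorescent resorufin, read at 0 and 20 minutes. The preceding 5-minute room-temperature reaction used 2 nM LDHA, 0.2 mM sodium pyruvate and 0.06 mM NADH at pH 7.4.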
# FUS yeast rescue = FUS proteinopathy suppression in yeast; S. cerevisiae FUS-expressing, growth rescue, OD600, 24 h; Potency, µM (doses to about 76.6 µM), actives largely listed as activators; 390,000 compounds, 0.24% hits;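 also: potency is read from the fitted curve at half-maximal effect; plate controls were DMSO vehicle for no effect and reference control for full effect; nearly all actives have a fitted effect of over 55% in size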
#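 Quantitative HTS measuring growth restoration of FUS-toxic yeast. Galactose-induced cells (OD 0.005) were exposed 24hr at 30C to compounds at several concentrations, then absorbance at 600 nm was recorded.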
# IDH1 R132H inh = human IDH1 R132H inhibition | O75874 | IDH1-R132H enzyme, NADPH consumption, diaphorase/resazurin fluorescence | Potency, µM (highest dose often 76.6 µM), for the others: at the top dose activity change, negative = inhibition, most hits filed as inhibitors | 390,000 compounds, 0.093% hits | AID 602179; also: potency is read from the fitted curve at half-maximal effect; % is scaled to controls: 0 for no effect and ±100 for the full control effect; nearly all actives have a fitted effect of over 65% in size
# Target sequence (O75874 whole entry R132H, stated change not applied): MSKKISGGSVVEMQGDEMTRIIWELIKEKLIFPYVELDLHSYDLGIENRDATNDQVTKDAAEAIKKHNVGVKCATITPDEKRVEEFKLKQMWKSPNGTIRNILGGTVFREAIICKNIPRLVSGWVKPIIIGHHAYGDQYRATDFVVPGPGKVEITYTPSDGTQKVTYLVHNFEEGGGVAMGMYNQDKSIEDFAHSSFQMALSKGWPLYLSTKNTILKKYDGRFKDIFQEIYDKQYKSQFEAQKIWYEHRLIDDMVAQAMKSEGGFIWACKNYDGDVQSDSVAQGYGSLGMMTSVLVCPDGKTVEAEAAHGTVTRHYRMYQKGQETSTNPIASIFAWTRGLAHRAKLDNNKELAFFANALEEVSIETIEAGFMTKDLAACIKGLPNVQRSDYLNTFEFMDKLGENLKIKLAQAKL
#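 IDH1-R132H (0.5 ug/mL dispensed) in pH 7.5 Tris buffer was preincubated 30 min with compound, then given a substrate mix of 0.016 mM NADPH and 2 mM alpha-KG for 80 min at room temperature; remaining NADPH was read by diaphorase/resazurin fluorescence.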
# Abeta rescue = restores growth of yeast expressing A-beta42 peptide; Potency, µM (titrated, usually from 46.1 µM), hits mostly activators; AID 1347071; yeast expressing A-beta42, growth rescue, OD600, 48 h; response scale: 0% DMSO, 100% iron-clioquinol control; 410,000 compounds, 0.063% hits; also: potency is read from the fitted curve at half-maximal effect; nearly all actives have a fitted effect of over 55% in size
#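 Yeast A-beta toxicity model in growth medium with pinned compounds, 48 h at 30 C; growth read as absorbance at 600 nm. Normalized to FeCl3/clioquinol equimolar mix (positive) and DMSO (negative).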
# TDP-43 yeast inh = rescues yeast growth from TDP-43 toxicity. Potency, µM (top dose mostly 46.1 µM), inactives show top-dose growth rescue (activation), hits mostly activators. 410,000 compounds, 1.8% hits. TDP-43 expressing yeast growth rescue, BacTiter-Glo, 24 h. AID 652104; also: potency is read from the fitted curve at half-maximal effect; % of control where 0% means no effect; nearly all actives have a fitted effect of over 50% in size
#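 Galactose-induced TDP-43 yeast, OD600=0.02, compound pinned; 24 hr, 30 deg C; BacTiter-Glo luminescence for growth. Inhibitors of TDP-43 toxicity read as activators.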
# IDH1 autofl = counter-screen for mutant IDH1 inhibitors: fluorescence interference | inhibition of signal, % at 51.2 µM | AID 623980 | Resorufin detection reagent fluorescence interference, cell-free | shares compounds with IDH1 R132H inh | 750 tested, under 10 active;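 also: 0% = wells with normal resorufin and full inhibition = wells lacking resorufin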
# IDH1 WT = selectivity of mutant IDH1 inhibitors: human wild-type IDH1; 750 compounds, 9% hits; WT IDH1 enzyme, NADPH diaphorase/resazurin fluorescence; shares compounds with IDH1 R132H inh; Potency, µM (series often up to 115 µM), without a hit: at the top dose activity change, negative = inhibition, actives largely listed as inhibitors;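 also: potency is read from the fitted curve at half-maximal effect; 0% = full WT IDH1 enzyme control and full inhibition = no enzyme wells; nearly all actives have a fitted effect of over 55% in size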
# Target sequence (O75874 whole entry, looked up): as the sequence (O75874 whole entry R132H, stated change not applied) above, with H132R counted along it
# mIDH1 confirm = inhibits human mutant IDH1 enzyme in cherrypick confirmation | IDH1 R132H enzyme, NADPH diaphorase/resazurin fluorescence | shares compounds with IDH1 R132H inh | 750 compounds, 83% hits | Potency, µM (top dose mostly 76.6 µM), for the others: top-dose activity change, negative = inhibition, hits mostly inhibitors; also: potency is read from the fitted curve at half-maximal effect; nearly all actives have a fitted effect of over 50% in size
# Numbers without * were called inactive; i = inactive; ? = inconclusive; · = not tested or not shown. Unless noted, calls follow the shape of the dose curve; as a rule, active = well fitted curve in the direction sought with a large enough effect; inconclusive = small, poorly fitted or top-dose-only effect, or another doubt; inactive = no such curve, though single readings can be large; an effect the other way counts as inactive or inconclusive.
SMILES,aSyn rescue,LDHA inh,FUS yeast rescue,IDH1 R132H inh,Abeta rescue,TDP-43 yeast inh,IDH1 autofl,IDH1 WT,mIDH1 confirm
CCCCNc1c(-c2cccc(-c3ccc(OC)cc3)c2)nc2ccc(C)cn12,-72%,-1,i,?,i,-93%,-7,?,6.3µM*
Cc1ccc(CN2CCSc3ccc(C(=O)N4CCN(c5ncccn5)CC4)cc32)cc1,3%,-7,i,?,i,-8%,6,3%,16µM*
O=C(NCc1cccc(F)c1)c1ccc(CN2C(=O)CSc3ncccc32)cc1,·,1,·,·,·,·,·,·,·
CN(C)Cc1c(C(=O)N/N=C/c2ccccc2OCc2c(F)cccc2Cl)nnn1-c1nonc1N,6%,-3,i,37µM*,i,-6%,-4,0%,7.1µM*
CCOc1ccc2c(c1)C(NC(C)=O)C(=O)N2CCN1CCOCC1 (stereo not given),3%,4,i,29µM*,i,10%,3,79µM*,25µM*
COc1ccccc1NC(=O)C1CCCN(c2ncnc3c2nc2n3CCCCC2)C1 (stereo not given),8%,-3,i,-6%,i,?,·,·,·
O=C(NCC1COc2ccccc2O1)c1c[nH]c2ccc(S(=O)(=O)N3CCOCC3)cc2c1=O (stereo not given),-2%,1,i,?,i,17%,-13,-21%,1%
COc1ccc(OC)c(NC(=O)COC(=O)c2ccc(C)s2)c1,·,-1,·,·,·,·,·,·,·
CCOC(=O)CSC1=NC(=O)/C(=C/c2ccc(OC)cc2)S1,-72%,-2,·,52µM*,i,?,2,?,45µM*
COC(=O)c1cccc(OC(=O)c2ccccc2Cl)c1,·,6,·,·,·,·,·,·,·
Cc1ccc(CN(C(=O)c2cc(=O)c3cc(Cl)c(C)cc3o2)c2ccccn2)o1,·,2,·,·,·,·,·,·,·
COc1cc(-c2c(C#N)c(N)nc3c2CN(C)CC3)cc(OC)c1OC,·,1,·,·,·,·,·,·,·
Cc1ccccc1C(=O)N1CCC(C(=O)N2CCCc3ccccc32)CC1,7%,1,·,8%,i,0%,·,·,·
Nc1c(Cl)cc(C23CC4CC(CC(C4)C2)C3)cc1Cl,·,13,·,·,·,·,·,·,·
COc1ccc(OC)c(NC(=O)CSc2ccc(-c3cccs3)nn2)c1,·,4,i,9%,i,10%,·,·,·
CCN1CCOC(CC(=O)Nc2cccc([N+](=O)[O-])c2)C1=O (stereo not given),?,-8,i,-1%,i,?,·,·,·
CCNC(=O)CNC(=O)Cn1c(-c2ccccc2)cc2ccccc21,·,-11,·,·,·,·,·,·,·
Cc1ccc(C)c(N(C(=O)c2ccco2)C(C(=O)NC2CCCC2)c2ccco2)c1 (stereo not given),0%,-16,i,46µM*,i,17%,-4,13%,20µM*
O=C1NC[C@H](Cc2ccccc2)N(C[C@H]2CCCN2C[C@H](Cc2ccccc2)N2C[C@H](Cc3ccc(O)cc3)N(CC3CCCCCC3)C(=O)C2=O)C1=O,0%,-1,i,?,i,-2%,1,-5%,10µM*
Cc1cccc(/C=N/Nc2cc(N3CCOCC3)nc(N3CCOCC3)n2)c1,7%,10,i,?,i,-5%,-1,-5%,13µM*
COc1cccc(OC)c1C(=O)Oc1ccc2c(c1)O/C(=C\c1ccncc1)C2=O,11%,-8,i,?,i,-6%,-3,2%,20µM*
Cc1ccc(NC2(c3nnnn3-c3c(C)cccc3C)CCCCC2)cc1,-29%,1,i,58µM*,i,-27%,-8,0%,-12%
Cc1ccc(Nc2ccc([N+](=O)[O-])c3cnccc23)cc1,·,7,·,·,·,·,·,·,·
Cc1cc(SCC(=O)NC(N)=O)nc2ccccc12,·,-3,·,·,·,·,·,·,·
COc1cc(-n2c(C)nc3cc(C(=O)O)ccc32)cc(OC)c1OC,0%,0,i,-1%,i,-2%,·,·,·
SMILES,aSyn rescue,LDHA inh,FUS yeast rescue,IDH1 R132H inh,Abeta rescue,TDP-43 yeast inh,IDH1 autofl,IDH1 WT,mIDH1 confirm
CC1(C)Oc2ccc3ccc(=O)oc3c2/C(=C/Nc2ccccn2)C1=O,-4%,-6,i,29µM*,i,-12%,-7,39%,11µM*
Cc1ccc(S(=O)(=O)Nc2ccc3ccccc3c2)cc1,?,7,·,3%,i,-53%,·,·,·
CC(c1ccccc1)n1c(-c2cccs2)nc2c(c(=O)c3ccccc3n2C)c1=O (stereo not given),5%,-4,i,32µM*,i,-18%,2,20%,7.9µM*
Cc1ccc(-c2nnc3ccc(C)cc3c2C(=O)O)cc1,·,3,·,·,·,·,·,·,·
Cc1ccc(OCCCSc2nc(-c3ccc(C(C)(C)C)cc3)nc3cc(=O)[nH]n23)cc1C,·,-4,i,40µM*,i,15%,0,?,25µM*
CCN(CC)C(=O)c1sc2c(c1C)c(=O)n(-c1ccccc1)c(=O)n2Cc1c(C)cc(C)cc1C,·,0,i,40µM*,i,20%,-5,-5%,35µM*
